# From PubChem BioAssay (Tox21)
# Records with an inconclusive call do not appear. A call without a number means that no potency is given here. A number with no mark means an inactive call. Active and inactive are the calls of the source. Unless noted, calls come from the whole dose curve; as a rule, active = well fitted curve in the direction sought with a large enough effect in the repeat runs; inconclusive = weak or mixed curves; inactive = no such curve, though single readings can be large; an effect the other way counts as inactive or inconclusive.
# Key:
# [1] = qHTS assay to identify aromatase inhibitors - cell viability counter screen (AID 743084);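 note: cells stimulated with testosterone during compound exposure; nearly all actives have a fitted effect of over 55% in size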
# [2] = target: Aryl hydrocarbon receptor (Homo sapiens) (UniProt P35869); assay: qHTS assay to identify small molecule that activate the aryl hydrocarbon receptor (AhR) signaling pathway (AID 743085); note: nearly all actives have a fitted effect of over 15% in size; note: potency is the fitted concentration of half-maximal effect;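 for activation: HG2L7.5c1 human HepG2 liver cells with stably integrated DRE-driven firefly reporter; series mostly up to about 70 µM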
# Outline: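 A multiplexed format paired cell viability (CellTiter-Fluor fluorescence) with AhR-dependent luciferase output (ONE-Glo luminescence) in the same wells of HepG2 DRE-luc cells after 24 h compound exposure at 37C.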
# [3] = qHTS assay to identify small molecule that activate the aryl hydrocarbon receptor (AhR) signaling pathway - cell viability counter screen (AID 743086);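 note: HepG2 liver cells carrying the AhR DRE luciferase reporter; series mostly up to about 70 µM; nearly all actives have a fitted effect of over 45% in size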
# Outline: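 Cytotoxicity counter screen: CellTiter-Fluor signal (30 min, 37 C) in 4000 HepG2 cells/well carrying the DRE-luciferase reporter, following 24 h compound exposure at 37 C.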
# [4] = qHTS assay to identify small molecule antagonists of the peroxisome proliferator-activated receptor gamma (PPARg) signaling pathway - cell viability counter screen (AID 743194); note: nearly all actives have a fitted effect of over 55% in size
# Outline: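 Viability was measured as CellTiter-Glo luminescence in GeneBLAzer PPARg UAS-bla HEK293H cells. These cells had been exposed 17 h at 37 C to compounds together with rosiglitazone at 50 nM final, with the beta-lactamase readout taken in the same wells.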
# [5] = qHTS assay for small molecule agonists of the antioxidant response element (ARE) signaling pathway (AID 743202; active = well fitted activation curve with a large enough effect in the signal ratio in the repeat runs, not every such curve was filed as active; the % refers to the signal ratio)
# Outline: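 After 16 hours of compound treatment at 37 C, HepG2 cells with a stably integrated ARE-driven beta-lactamase reporter were loaded 2 hours at room temperature with LiveBLAzer B/G FRET substrate and fluorescence intensity measured.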
# [6] = qHTS assay for small molecule agonists of the antioxidant response element (ARE) signaling pathway - cell viability counter screen (AID 743203; calls by dose curve; note: nearly all actives have a fitted effect of over 55% in size)
# Outline: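 Luminescence read-out (CellTiter-Glo, 30 min at room temperature) measured cell viability in the same wells as the ARE beta-lactamase reporter. HepG2 ARE-bla cells were treated with compounds for 16 hrs at 37C/5% CO2.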
# [7] = qHTS assay for small molecule activators of the heat shock response signaling pathway - cell viability counter screen (AID 743209); note: nearly all actives have a fitted effect of over 50% in size
# Outline: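 HSE-bla HeLa; 1500 cells/well; overnight 37 C, 5% CO2; compound 5 h 37 C; LiveBLAzer B/G substrate 2.5 h RT; CellTiter-Glo 30 min RT; luminescence.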
# [8] = qHTS assay for small molecule activators of the heat shock response signaling pathway (AID 743210; active = well fitted activation curve with a large enough effect in the signal ratio in the repeat runs, with a control signal flat, not every such curve was filed as active; the % refers to the signal ratio; note: series mostly up to about 63 µM)
# Outline: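 Compound exposure lasted 5 h at 37 C in HeLa cells carrying a heat-shock-element-driven beta-lactamase reporter. Read-out: fluorescence intensity after 2.5 h room-temperature loading with LiveBLAzer B/G FRET substrate.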
# [9] = qHTS assay to identify small molecule agonists of the peroxisome proliferator-activated receptor delta (PPARd) signaling pathway - cell viability counter screen (AID 743211); note: nearly all actives have a fitted effect of over 55% in size
# Outline: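 Tox21 library compounds, delivered in DMSO, were incubated 17 h with PPARd-bla HEK293H cells; cytotoxicity was taken from CellTiter-Glo luminescence read 30 min after reagent addition.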
# [10] = qHTS assay to identify small molecule antagonists of the peroxisome proliferator-activated receptor delta (PPARd) signaling pathway - cell viability counter screen (AID 743213); note: nearly all actives have a fitted effect of over 50% in size
# Outline: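 Same-well viability: cells pre-incubated 5 h, dosed with compound plus 300 nM L165041, kept 17 h at 37 C, FRET substrate 2 h RT, then CellTiter-Glo 30 min RT and luminescence.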
# [11] = qHTS assay to identify small molecule agonists of the farnesoid-X-receptor (FXR) signaling pathway - cell viability counter screen (AID 743218); note: nearly all actives have a fitted effect of over 45% in size
# Outline: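 Luminescence from CellTiter-Glo, read after 30 min at RT, reports viability of GeneBLAzer FXR-UAS-bla HEK 293T cells treated 16 h with compounds in the wells used for the beta-lactamase reporter.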
# [12] = qHTS assay to identify small molecule antagonists of the farnesoid-X-receptor (FXR) signaling pathway - cell viability counter screen (AID 743221; active = well fitted cell-killing curve with a large enough effect in the repeat runs, not every such curve was filed as active; note: nearly all actives have a fitted effect of over 50% in size)
# Outline: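 Cytotoxicity is taken from ATP luminescence (CellTiter-Glo, 30 min, room temperature) in FXR-bla HEK 293T cells previously incubated 16 h at 37 C with compound and chenodeoxycholic acid at 50 uM final.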
# [13] = target: Vitamin D3 receptor (Homo sapiens) (UniProt P11473); assay: qHTS assay to identify small molecule agonists of the vitamin D receptor (VDR) signaling pathway (AID 743222; calls by dose curve)
# Outline: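 Beta-lactamase reporter readout (LiveBLAzer B/G FRET, 2 h RT) in VDR-bla cells after 16 h compound treatment at 37C, 5% CO2; cells pre-incubated 4 h before pin transfer of DMSO solutions.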
# [14] = target: Vitamin D3 receptor (Homo sapiens) (UniProt P11473); assay: qHTS assay to identify small molecule antagonists of the vitamin D receptor (VDR) signaling pathway (AID 743223; active = well fitted inhibition curve with a large enough effect in the signal ratio in the repeat runs, not every such curve was filed as active; the % refers to the signal ratio)
# Outline: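 Quantitative HTS in VDR-bla reporter cells stimulated with 1alpha,25-dihydroxyvitamin D3, 3 nM final. Compound exposure 16 h, 37C, 5% CO2. Read-out: beta-lactamase FRET substrate fluorescence, 2 h RT.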
# [15] = target: Bile acid receptor (Homo sapiens) (UniProt Q96RI1); assay: qHTS assay to identify small molecule antagonists of the farnesoid-X-receptor (FXR) signaling pathway (AID 743217; active = well fitted inhibition curve with a large enough effect in the signal ratio in the repeat runs, not every such curve was filed as active; the % refers to the signal ratio)
# Outline: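 Read-out: beta-lactamase FRET fluorescence (LiveBLAzer B/G substrate, 2 h, room temperature) in GeneBLAzer FXR-UAS-bla HEK 293T cells. Compounds were co-dosed with 50 uM chenodeoxycholic acid (final) and incubated 16 h at 37 °C.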
# [16] = target: Peroxisome proliferator-activated receptor gamma (Homo sapiens) (UniProt P37231); assay: qHTS assay to identify small molecule agonists of the peroxisome proliferator-activated receptor gamma (PPARg) signaling pathway (AID 743094; active = well fitted activation curve with a large enough effect in the signal ratio in the repeat runs, not every such curve was filed as active; the % refers to the signal ratio)
# Outline: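 HEK293H PPARg-bla cells, 5 h settle at 37C/5% CO2; compound (DMSO) 17 h, 37C; B/G FRET substrate 1 h RT; fluorescence intensity read-out. qHTS format.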
# [17] = target: Peroxisome proliferator-activated receptor gamma (Homo sapiens) (UniProt P37231); assay: qHTS assay to identify small molecule antagonists of the peroxisome proliferator-activated receptor gamma (PPARg) signaling pathway (AID 743191; calls by dose curve; note: series mostly up to about 63 µM; nearly all actives have a fitted effect of over 30% in size)
# Outline: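 Beta-lactamase reporter under UAS control in HEK293H PPARg-bla cells; compound treatment 17 h at 37C. Read-out: fluorescence intensity after 1 h room-temperature incubation with LiveBLAzer B/G FRET substrate.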
# [18] = target: Peroxisome proliferator-activated receptor delta (Homo sapiens) (UniProt Q03181); assay: qHTS assay to identify small molecule agonists of the peroxisome proliferator-activated receptor delta (PPARd) signaling pathway (AID 743212; calls by dose curve)
# Outline: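 Beta-lactamase reporter readout: a ratiometric FRET signal from the LiveBLAzer substrate after 2 h at room temperature. Compound exposure at 37 °C in PPARδ-bla HEK293H cells driven by an upstream activator sequence.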
# [19] = target: Peroxisome proliferator-activated receptor delta (Homo sapiens) (UniProt Q03181); assay: qHTS assay to identify small molecule antagonists of the peroxisome proliferator-activated receptor delta (PPARd) signaling pathway (AID 743215; active = well fitted inhibition curve with a large enough effect in the signal ratio in the repeat runs, not every such curve was filed as active; the % refers to the signal ratio;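 note: cells stimulated with agonist L165041 at 300 nM final during compound exposure; series mostly up to about 62 µM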)
# Outline: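 HEK293H GeneBLAzer PPARd UAS-bla reporter cells; cpd + L165041 300 nM final, 17 h 37 C; LiveBLAzer B/G FRET substrate 2 h RT; fluorescence intensity read-out. Antagonist mode.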
# [20] = target: Bile acid receptor (Homo sapiens) (UniProt Q96RI1); assay: qHTS assay to identify small molecule agonists of the farnesoid-X-receptor (FXR) signaling pathway (AID 743220; active = well fitted activation curve with a large enough effect in the signal ratio in the repeat runs, not every such curve was filed as active; the % refers to the signal ratio)
# Outline: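 FXR-UAS-bla HEK 293T cells carrying a UAS-driven beta-lactamase reporter were plated for 5 h at 37C/5% CO2, then exposed to DMSO-dissolved Tox21 10K compounds for 16 h at 37C. A LiveBLAzer B/G FRET substrate was loaded for 2 h at room temperature before fluorescence reading.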
# Bile acid receptor (Homo sapiens), sequence (Q96RI1 whole entry, looked up): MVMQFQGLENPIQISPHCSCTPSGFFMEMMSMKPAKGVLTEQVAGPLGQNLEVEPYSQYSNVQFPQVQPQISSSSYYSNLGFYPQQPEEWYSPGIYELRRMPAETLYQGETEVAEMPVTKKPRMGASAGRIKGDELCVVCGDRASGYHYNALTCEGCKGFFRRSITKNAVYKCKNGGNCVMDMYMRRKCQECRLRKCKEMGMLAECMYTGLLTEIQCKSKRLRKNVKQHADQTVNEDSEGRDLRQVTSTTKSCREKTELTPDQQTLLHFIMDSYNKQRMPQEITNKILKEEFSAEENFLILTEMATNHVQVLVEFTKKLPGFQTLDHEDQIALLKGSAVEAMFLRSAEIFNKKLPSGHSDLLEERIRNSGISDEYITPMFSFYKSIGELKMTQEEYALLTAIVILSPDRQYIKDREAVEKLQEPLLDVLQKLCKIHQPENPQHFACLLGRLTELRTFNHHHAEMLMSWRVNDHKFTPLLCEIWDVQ
# Peroxisome proliferator-activated receptor delta (Homo sapiens), sequence (Q03181 whole entry, looked up): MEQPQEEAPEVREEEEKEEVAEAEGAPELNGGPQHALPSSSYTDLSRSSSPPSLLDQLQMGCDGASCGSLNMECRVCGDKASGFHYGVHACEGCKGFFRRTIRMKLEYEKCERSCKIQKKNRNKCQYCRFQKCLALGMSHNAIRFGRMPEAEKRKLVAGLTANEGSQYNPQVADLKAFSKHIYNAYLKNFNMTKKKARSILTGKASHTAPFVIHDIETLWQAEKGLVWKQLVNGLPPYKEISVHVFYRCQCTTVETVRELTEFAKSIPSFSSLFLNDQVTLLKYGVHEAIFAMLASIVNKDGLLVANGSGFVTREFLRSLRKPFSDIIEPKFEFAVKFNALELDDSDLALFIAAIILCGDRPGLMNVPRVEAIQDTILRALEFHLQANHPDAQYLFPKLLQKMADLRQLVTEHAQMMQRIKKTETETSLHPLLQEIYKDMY
# Peroxisome proliferator-activated receptor gamma (Homo sapiens), sequence (P37231 whole entry, looked up): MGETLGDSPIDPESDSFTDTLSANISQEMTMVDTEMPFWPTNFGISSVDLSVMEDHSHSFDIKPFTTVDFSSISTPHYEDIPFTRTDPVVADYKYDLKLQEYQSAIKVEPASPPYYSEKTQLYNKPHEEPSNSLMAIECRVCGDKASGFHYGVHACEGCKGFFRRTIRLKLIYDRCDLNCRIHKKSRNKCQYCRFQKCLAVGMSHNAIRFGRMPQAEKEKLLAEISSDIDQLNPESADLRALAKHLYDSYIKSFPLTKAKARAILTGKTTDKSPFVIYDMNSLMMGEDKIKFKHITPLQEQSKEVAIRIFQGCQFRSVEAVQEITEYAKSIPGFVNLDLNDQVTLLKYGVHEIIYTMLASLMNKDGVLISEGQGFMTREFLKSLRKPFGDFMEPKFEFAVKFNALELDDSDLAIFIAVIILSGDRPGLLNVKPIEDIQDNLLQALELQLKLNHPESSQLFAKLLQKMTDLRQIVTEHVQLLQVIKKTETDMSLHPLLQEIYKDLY
# Aryl hydrocarbon receptor (Homo sapiens), sequence (P35869 whole entry, looked up): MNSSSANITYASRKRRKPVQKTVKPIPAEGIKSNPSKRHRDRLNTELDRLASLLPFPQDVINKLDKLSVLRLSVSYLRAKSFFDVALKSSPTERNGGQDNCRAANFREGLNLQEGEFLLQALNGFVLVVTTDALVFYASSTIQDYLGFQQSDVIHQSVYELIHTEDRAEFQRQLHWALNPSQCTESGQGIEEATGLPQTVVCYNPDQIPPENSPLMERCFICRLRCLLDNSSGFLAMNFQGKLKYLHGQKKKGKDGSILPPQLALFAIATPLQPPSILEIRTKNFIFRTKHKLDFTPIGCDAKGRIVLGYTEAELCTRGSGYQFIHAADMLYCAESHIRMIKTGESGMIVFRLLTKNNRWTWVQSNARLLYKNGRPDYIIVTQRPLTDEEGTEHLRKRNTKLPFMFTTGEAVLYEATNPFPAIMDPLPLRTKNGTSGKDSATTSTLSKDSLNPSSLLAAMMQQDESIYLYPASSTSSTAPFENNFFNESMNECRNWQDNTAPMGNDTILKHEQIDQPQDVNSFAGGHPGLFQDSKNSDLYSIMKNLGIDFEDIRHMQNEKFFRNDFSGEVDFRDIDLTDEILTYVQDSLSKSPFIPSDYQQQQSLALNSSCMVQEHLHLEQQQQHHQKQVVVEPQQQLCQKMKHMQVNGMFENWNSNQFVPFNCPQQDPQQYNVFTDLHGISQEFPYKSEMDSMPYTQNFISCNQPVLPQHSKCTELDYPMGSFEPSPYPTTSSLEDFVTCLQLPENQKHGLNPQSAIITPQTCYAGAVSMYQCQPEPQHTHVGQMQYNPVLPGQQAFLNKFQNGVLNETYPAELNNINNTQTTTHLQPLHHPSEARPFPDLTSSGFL
# Vitamin D3 receptor (Homo sapiens), sequence (P11473 whole entry, looked up): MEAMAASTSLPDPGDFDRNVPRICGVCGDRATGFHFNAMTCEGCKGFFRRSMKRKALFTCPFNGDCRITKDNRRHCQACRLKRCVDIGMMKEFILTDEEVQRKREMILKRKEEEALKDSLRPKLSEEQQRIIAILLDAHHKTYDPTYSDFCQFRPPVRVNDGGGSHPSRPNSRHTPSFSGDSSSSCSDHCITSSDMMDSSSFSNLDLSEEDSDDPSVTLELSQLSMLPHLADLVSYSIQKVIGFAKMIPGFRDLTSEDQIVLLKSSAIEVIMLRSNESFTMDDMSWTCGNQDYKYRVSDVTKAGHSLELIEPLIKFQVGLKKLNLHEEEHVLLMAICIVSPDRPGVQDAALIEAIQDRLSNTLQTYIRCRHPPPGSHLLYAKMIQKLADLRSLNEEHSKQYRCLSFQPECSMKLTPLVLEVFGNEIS
structure (smiles),measurement,setting,value
Clc1cc(Cl)c(Cl)c(Cl)c1Cl,outcome,[1],inactive
same,Potency,[2],inactive
same,outcome,[3],inactive
same,outcome,[4],inactive
same,Potency,[5],inactive
same,outcome,[6],inactive
same,Potency,[7],inactive
same,outcome,[8],inactive
same,outcome,[9],inactive
same,outcome,[10],inactive
same,outcome,[11],inactive
same,outcome,[12],inactive
same,outcome,[13],inactive
same,outcome,[14],inactive
CCCCN1C(=O)c2ccccc2C1=O,outcome,[1],inactive
same,Potency,[2],inactive
same,outcome,[3],inactive
same,outcome,[4],inactive
same,Potency,[5],inactive
same,outcome,[6],inactive
same,Potency,[7],inactive
same,outcome,[8],inactive
same,outcome,[15],inactive
same,outcome,[11],inactive
same,outcome,[12],inactive
same,outcome,[13],inactive
N[C@H]1C(O)O[C@H](CO)[C@@H](O)[C@@H]1O (stereo not given in full),outcome,[1],inactive
same,Potency,[2],inactive
same,outcome,[16],inactive
same,outcome,[17],inactive
same,outcome,[4],inactive
same,outcome,[6],inactive
same,Potency,[7],inactive
same,outcome,[8],inactive
same,outcome,[9],inactive
same,outcome,[18],inactive
same,outcome,[10],inactive
same,outcome,[19],inactive
same,outcome,[12],inactive
same,outcome,[13],inactive
same,outcome,[14],inactive
CC(=O)c1ccc2ccc3ccccc3c2c1,outcome,[1],inactive
same,Potency,[2],60.8 µM (active)
same,outcome,[3],inactive
same,outcome,[17],inactive
same,Potency,[5],inactive
same,outcome,[6],inactive
same,Potency,[7],inactive
same,outcome,[9],inactive
same,outcome,[18],inactive
same,outcome,[10],inactive
same,outcome,[15],inactive
same,outcome,[11],inactive
same,outcome,[20],inactive
same,outcome,[12],inactive
same,outcome,[13],inactive
same,outcome,[14],inactive
Cc1ccc(Br)cc1,outcome,[1],inactive
same,Potency,[2],inactive
same,outcome,[16],inactive
same,outcome,[17],inactive
same,outcome,[4],inactive
same,Potency,[5],inactive
same,outcome,[6],inactive
same,Potency,[7],inactive
same,outcome,[8],inactive
same,outcome,[9],inactive
same,outcome,[10],inactive
same,outcome,[19],inactive
same,outcome,[11],inactive
same,outcome,[12],inactive
same,outcome,[13],inactive
same,outcome,[14],inactive
C/C=C/C(=O)CCCC,outcome,[1],inactive
same,Potency,[2],inactive
same,outcome,[16],inactive
same,outcome,[17],inactive
same,outcome,[4],inactive
same,outcome,[6],inactive
same,Potency,[7],inactive
same,outcome,[8],inactive
same,outcome,[19],inactive
same,outcome,[12],inactive
same,outcome,[14],inactive
c1cc2ccc3ccc4ccc5cccc6c(c1)c2c3c4c56,"activity change, negative = cytotoxicity",[1],7.94% [at 3.79 µM]
same,activation,[2],0.485% [at 3.79 µM]
same,"activity change, negative = cytotoxicity",[4],27.2% [at 2.7 µM]
same,"viability change, negative = cytotoxic",[6],6.8% [at 3.74 µM]
same,"activity change, negative = cytotoxicity",[7],1.58% [at 2.7 µM]
same,"viability change, negative = cytotoxic",[10],-10.9% [at 2.83 µM]
same,"ratio activity, negative = inhibition",[19],2.1% [at 2.83 µM]
same,"activity change, negative = inhibition",[15],6.71% [at 2.69 µM]
same,"viability change, negative = cytotoxic",[11],0.833% [at 2.7 µM]
same,"activity change, negative = cytotoxicity",[12],2.77% [at 2.69 µM]
same,"activity change, negative = inhibition",[14],-9.77% [at 3.11 µM]
C[C@]12C=CC(=O)C=C1[C@@H](F)C[C@@H]1[C@@H]2[C@@H](O)C[C@@]2(C)[C@H]1CC[C@]2(O)C(=O)CO,outcome,[1],inactive
same,outcome,[3],inactive
same,outcome,[17],inactive
same,Potency,[5],inactive
same,outcome,[6],inactive
same,Potency,[7],inactive
same,outcome,[8],inactive
same,outcome,[9],inactive
same,outcome,[19],inactive
same,outcome,[11],inactive
same,outcome,[12],inactive
same,outcome,[13],inactive
same,outcome,[14],inactive
CC(C)C[P+](C)(CC(C)C)CC(C)C,outcome,[1],inactive
same,outcome,[16],inactive
same,outcome,[17],inactive
same,outcome,[4],inactive
same,Potency,[5],inactive
same,outcome,[6],inactive
same,Potency,[7],inactive
same,outcome,[9],inactive
same,outcome,[18],inactive
same,outcome,[10],inactive
same,outcome,[19],inactive
same,outcome,[15],inactive
same,outcome,[11],inactive
same,outcome,[20],inactive
same,outcome,[12],inactive
same,outcome,[13],inactive
same,outcome,[14],inactive
